# Reference: publication PMC7862700, “An all-to-all approach to the identification of sequence-specific readers for epigenetic DNA modifications on cytosine”
# How the values were obtained:
# Assay in all cases: DAPPL (digital affinity profiling via proximity ligation, sequencing); 10 mM Tris-HCl pH 7.5, 50 mM NaCl, 1 mM DTT, 4% glycerol, room temperature, 30 min; GST-TFs on glutathione beads, 16-mer random dsDNA library, 0.1% formaldehyde crosslink after washing; high values mean tight binding
# Details in all cases: protein: recombinant; tags: N-terminal GST; dsDNA, one strand shown
# [1] = biological target: T1, ELK1 (Homo sapiens, UniProt P19419 1-428)
# T1 sequence: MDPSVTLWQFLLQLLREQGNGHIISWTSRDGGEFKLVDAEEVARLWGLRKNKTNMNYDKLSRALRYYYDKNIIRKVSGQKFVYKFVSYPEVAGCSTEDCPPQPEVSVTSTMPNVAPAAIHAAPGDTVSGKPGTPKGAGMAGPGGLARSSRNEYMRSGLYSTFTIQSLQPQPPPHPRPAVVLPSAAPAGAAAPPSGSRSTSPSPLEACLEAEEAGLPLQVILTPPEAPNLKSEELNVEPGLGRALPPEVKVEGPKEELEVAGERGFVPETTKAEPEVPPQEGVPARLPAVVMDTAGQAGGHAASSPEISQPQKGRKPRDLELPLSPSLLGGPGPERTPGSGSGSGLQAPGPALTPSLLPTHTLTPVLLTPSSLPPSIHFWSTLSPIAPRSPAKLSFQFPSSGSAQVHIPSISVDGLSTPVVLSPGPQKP
# Method in brief: (§1)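 GST fusions of human transcription factors were expressed in yeast and captured with glutathione beads. Once given DNA barcodes and pooled alongside a tag-only sample, they were incubated for 30 min at room temperature with 200 nmole of a random double-stranded 16-mer DNA library in Tris/NaCl/DTT/glycerol buffer, then washed, crosslinked (0.1% formaldehyde), proximity-ligated, PCR-amplified and sequenced on an Illumina NextSeq500. The binding signal of each hexamer is its read frequency for a factor divided by its frequency for the tag-only sample.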
# [2] = biological target: T2, GABPA (Homo sapiens, UniProt Q06546 1-454)
# T2 sequence: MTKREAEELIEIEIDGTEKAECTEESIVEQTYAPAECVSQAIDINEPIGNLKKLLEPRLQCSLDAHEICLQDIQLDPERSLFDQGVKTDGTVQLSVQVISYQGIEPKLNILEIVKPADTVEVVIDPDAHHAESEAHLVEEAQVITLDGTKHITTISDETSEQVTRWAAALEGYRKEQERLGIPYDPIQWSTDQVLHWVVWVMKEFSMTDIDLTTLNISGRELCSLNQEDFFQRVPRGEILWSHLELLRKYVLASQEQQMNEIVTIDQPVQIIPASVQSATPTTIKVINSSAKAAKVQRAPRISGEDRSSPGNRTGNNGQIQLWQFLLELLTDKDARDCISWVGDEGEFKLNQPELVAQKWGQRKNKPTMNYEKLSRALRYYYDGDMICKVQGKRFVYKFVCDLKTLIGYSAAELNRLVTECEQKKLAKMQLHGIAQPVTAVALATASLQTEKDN
# Method in brief: as §1
# [3] = biological target: T3, ERG (Homo sapiens, UniProt P11308 1-479)
# T3 sequence: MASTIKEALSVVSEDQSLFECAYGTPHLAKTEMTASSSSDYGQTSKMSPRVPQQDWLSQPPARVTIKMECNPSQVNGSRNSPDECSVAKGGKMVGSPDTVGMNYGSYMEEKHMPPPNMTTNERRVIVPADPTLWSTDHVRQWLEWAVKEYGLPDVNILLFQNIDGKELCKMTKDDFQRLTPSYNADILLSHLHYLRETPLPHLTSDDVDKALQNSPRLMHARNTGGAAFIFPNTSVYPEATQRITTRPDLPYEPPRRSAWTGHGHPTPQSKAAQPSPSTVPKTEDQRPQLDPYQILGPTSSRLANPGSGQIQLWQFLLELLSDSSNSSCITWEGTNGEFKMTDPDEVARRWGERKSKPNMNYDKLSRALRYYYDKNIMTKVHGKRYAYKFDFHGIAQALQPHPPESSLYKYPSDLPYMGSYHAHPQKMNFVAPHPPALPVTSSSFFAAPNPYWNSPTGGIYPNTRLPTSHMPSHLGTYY
# Method in brief: as §1
# [4] = biological target: T4, EHF (Homo sapiens, UniProt Q9NZC4 1-300)
# T4 sequence: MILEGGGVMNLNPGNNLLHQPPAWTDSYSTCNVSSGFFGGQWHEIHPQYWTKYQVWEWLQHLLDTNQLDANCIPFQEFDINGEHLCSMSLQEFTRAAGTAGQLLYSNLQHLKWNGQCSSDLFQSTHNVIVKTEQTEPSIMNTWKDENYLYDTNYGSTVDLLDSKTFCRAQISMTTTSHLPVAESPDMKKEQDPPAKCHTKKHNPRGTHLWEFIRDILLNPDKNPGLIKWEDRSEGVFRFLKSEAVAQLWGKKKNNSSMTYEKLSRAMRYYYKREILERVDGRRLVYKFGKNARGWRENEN
# Method in brief: as §1
# [5] = biological target: T5, FEV (Homo sapiens, UniProt Q99581 1-238)
# T5 sequence: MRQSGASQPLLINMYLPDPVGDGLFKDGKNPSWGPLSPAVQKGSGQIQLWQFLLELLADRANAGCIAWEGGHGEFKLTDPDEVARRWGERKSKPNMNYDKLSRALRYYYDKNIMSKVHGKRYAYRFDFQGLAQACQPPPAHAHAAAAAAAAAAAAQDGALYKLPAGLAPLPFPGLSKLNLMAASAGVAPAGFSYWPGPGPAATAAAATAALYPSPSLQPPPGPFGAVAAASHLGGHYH
# Method in brief: as §1
# [6] = biological target: ETV5 (Homo sapiens, UniProt P41161 1-510)
# ETV5, sequence (P41161 whole entry): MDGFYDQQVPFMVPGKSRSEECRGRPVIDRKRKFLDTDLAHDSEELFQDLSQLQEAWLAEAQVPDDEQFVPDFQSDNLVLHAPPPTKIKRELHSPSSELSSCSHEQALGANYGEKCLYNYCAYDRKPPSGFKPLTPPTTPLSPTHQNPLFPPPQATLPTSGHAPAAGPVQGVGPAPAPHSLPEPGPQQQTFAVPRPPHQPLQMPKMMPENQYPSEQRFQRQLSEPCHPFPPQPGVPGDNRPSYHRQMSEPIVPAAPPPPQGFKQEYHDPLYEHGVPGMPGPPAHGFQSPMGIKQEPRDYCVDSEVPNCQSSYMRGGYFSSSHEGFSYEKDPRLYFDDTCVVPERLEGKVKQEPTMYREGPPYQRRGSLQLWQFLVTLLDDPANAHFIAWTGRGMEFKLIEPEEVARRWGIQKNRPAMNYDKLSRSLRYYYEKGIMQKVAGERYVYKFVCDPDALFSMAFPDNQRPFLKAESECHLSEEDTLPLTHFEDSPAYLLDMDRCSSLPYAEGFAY
# Method in brief: as §1
# [7] = biological target: ELF4 (Homo sapiens, UniProt Q99607 1-663)
# ELF4, sequence (Q99607 whole entry): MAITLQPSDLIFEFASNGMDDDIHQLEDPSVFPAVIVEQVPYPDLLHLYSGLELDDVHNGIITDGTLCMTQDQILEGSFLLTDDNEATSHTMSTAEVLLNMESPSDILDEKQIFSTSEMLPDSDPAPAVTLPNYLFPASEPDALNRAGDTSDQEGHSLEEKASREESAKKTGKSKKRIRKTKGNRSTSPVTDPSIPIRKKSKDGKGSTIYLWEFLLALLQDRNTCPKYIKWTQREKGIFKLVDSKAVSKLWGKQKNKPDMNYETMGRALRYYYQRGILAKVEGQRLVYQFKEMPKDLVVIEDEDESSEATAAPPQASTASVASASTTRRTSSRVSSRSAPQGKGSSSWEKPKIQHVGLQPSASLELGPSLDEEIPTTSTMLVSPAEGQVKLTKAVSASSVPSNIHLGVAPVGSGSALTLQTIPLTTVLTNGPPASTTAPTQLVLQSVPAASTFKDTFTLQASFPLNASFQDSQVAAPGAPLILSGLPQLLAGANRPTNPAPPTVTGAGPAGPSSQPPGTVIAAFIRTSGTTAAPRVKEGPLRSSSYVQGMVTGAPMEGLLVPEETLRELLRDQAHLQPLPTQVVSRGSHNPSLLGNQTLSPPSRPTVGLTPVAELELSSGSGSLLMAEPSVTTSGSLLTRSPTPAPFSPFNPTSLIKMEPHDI
# Method in brief: as §1
# [8] = biological target: T6, ELK4 (Homo sapiens, UniProt P28324-2 1-405)
# T6 sequence: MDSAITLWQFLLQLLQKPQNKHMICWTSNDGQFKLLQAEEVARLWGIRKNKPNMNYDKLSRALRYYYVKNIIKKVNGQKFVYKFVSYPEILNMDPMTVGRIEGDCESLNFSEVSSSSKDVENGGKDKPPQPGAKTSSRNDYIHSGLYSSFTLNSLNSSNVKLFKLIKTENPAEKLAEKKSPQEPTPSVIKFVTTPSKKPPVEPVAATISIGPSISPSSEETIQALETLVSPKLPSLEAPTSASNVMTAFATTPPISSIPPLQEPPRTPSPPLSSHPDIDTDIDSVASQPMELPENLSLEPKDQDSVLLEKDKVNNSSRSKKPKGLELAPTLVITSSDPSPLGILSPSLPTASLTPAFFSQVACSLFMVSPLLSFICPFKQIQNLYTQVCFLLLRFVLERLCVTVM
# Method in brief: as §1
# [9] = biological target: ETV1 (Homo sapiens, UniProt P50549 1-477)
# ETV1, sequence (P50549 whole entry): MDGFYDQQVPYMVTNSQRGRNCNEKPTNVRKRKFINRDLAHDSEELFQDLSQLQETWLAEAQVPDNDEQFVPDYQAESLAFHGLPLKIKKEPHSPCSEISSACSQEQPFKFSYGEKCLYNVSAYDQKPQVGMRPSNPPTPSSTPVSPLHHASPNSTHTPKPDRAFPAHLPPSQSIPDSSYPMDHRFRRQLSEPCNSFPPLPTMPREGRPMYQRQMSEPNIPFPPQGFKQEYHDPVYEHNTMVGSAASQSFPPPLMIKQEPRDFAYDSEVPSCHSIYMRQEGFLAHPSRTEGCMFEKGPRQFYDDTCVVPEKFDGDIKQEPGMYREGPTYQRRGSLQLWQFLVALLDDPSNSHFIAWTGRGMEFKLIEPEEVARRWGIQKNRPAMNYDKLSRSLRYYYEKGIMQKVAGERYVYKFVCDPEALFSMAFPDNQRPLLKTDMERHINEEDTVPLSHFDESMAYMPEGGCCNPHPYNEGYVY
# Method in brief: as §1
# [10] = biological target: T7, ERF (Homo sapiens, UniProt P50548 1-548)
# T7 sequence: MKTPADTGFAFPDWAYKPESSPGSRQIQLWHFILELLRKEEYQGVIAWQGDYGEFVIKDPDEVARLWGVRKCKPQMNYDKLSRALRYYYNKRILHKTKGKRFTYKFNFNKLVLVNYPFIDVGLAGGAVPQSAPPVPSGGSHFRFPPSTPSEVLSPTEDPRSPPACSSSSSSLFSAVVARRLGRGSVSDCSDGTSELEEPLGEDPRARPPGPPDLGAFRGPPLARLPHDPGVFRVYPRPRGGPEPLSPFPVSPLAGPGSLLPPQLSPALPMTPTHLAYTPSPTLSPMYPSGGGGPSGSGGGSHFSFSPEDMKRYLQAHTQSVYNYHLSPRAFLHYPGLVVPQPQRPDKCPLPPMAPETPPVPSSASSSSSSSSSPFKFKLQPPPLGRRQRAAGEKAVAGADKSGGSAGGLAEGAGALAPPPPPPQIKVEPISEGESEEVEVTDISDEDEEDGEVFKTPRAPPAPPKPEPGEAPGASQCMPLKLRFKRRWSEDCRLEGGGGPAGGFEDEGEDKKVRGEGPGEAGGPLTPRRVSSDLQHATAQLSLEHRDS
# Method in brief: as §1
# [11] = biological target: T8, ETV3L (Homo sapiens, UniProt Q6ZN32 1-361)
# T8 sequence: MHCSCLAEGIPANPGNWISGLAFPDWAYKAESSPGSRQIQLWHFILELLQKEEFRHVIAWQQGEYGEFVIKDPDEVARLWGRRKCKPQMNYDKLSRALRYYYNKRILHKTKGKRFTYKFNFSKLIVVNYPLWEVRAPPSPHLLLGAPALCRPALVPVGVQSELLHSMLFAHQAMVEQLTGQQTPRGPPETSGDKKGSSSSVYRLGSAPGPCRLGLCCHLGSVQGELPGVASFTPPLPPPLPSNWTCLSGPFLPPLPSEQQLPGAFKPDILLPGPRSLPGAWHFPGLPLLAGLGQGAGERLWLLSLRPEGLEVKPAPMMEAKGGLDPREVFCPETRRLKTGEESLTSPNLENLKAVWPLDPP
# Method in brief: as §1
# [12] = biological target: T9, ETS2 (Homo sapiens, UniProt P15036 1-469)
# T9 sequence: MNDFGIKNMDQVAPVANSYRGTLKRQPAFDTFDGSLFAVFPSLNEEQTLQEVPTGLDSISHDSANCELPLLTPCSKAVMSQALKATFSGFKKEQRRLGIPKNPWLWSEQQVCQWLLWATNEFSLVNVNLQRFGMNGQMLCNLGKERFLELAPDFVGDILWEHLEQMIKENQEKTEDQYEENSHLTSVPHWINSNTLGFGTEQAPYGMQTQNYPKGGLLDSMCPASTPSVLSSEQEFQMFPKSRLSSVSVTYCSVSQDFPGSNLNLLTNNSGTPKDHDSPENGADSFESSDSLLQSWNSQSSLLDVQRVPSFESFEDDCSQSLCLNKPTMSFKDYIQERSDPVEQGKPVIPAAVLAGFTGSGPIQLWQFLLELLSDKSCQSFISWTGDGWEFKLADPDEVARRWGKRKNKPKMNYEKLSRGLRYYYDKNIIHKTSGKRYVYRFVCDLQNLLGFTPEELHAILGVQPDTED
# Method in brief: as §1
# [13] = biological target: T10, SPDEF (Homo sapiens, UniProt O95238 1-335)
# T10 sequence: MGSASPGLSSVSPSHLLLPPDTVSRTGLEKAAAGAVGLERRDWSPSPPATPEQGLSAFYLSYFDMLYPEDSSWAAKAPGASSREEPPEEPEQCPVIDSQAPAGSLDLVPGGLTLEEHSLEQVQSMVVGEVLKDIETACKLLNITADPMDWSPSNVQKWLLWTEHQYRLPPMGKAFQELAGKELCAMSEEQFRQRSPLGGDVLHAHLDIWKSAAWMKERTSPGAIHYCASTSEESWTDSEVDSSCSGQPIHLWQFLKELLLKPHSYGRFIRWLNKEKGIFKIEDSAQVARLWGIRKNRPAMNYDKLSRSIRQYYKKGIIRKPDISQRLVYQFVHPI
# Method in brief: as §1
# [14] = biological target: T11, ETV7 (Homo sapiens, UniProt Q9Y603 1-341)
# T11 sequence: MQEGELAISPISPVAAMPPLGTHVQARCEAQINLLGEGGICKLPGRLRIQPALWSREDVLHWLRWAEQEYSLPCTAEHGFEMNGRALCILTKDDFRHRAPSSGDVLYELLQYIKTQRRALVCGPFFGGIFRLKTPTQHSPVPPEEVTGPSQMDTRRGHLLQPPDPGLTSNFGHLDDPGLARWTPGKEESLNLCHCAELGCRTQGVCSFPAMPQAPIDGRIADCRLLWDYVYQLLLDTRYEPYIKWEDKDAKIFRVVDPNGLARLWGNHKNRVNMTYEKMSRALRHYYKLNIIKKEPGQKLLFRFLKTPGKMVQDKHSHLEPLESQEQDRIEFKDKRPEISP
# Method in brief: as §1
# [15] = biological target: T12, ETV3 (Homo sapiens, UniProt P41162-2 1-143)
# T12 sequence: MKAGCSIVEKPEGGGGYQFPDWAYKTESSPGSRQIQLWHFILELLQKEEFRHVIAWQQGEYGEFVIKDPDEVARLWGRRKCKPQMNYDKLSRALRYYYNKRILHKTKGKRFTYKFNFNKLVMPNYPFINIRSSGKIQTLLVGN
# Method in brief: as §1
sequence,measurement,setting,value
TAGGGC,binding signal,[1],"1.07 fold enrichment (6-mer frequency, TF over GST control)"
same,binding signal,[2],"1.01 fold enrichment (6-mer frequency, TF over GST control)"
same,binding signal,[3],"1.01 fold enrichment (6-mer frequency, TF over GST control)"
same,binding signal,[4],"1.18 fold enrichment (6-mer frequency, TF over GST control)"
same,binding signal,[5],"1.06 fold enrichment (6-mer frequency, TF over GST control)"
same,binding signal,[6],"1.03 fold enrichment (6-mer frequency, TF over GST control)"
same,binding signal,[7],"1.03 fold enrichment (6-mer frequency, TF over GST control)"
same,binding signal,[8],"1.02 fold enrichment (6-mer frequency, TF over GST control)"
same,binding signal,[9],"1.06 fold enrichment (6-mer frequency, TF over GST control)"
same,binding signal,[10],"1.09 fold enrichment (6-mer frequency, TF over GST control)"
same,binding signal,[11],"1.04 fold enrichment (6-mer frequency, TF over GST control)"
same,binding signal,[12],"1.06 fold enrichment (6-mer frequency, TF over GST control)"
same,binding signal,[13],"1.01 fold enrichment (6-mer frequency, TF over GST control)"
same,binding signal,[14],"1.07 fold enrichment (6-mer frequency, TF over GST control)"
same,binding signal,[15],"1.03 fold enrichment (6-mer frequency, TF over GST control)"
